Assay outcomes from PubChem.
Only some compounds are listed: those with a hit (about 3.9% of all), similar ones and a draw of the others.
Vc quorum ag: inducers of Vibrio cholerae quorum light production without autoinducers. V. cholerae BH1578 lux reporter, luminescence, 6 h. activation, % at 18.7 µM. actives 0.16% (n = 350,000); in the data active means activation mostly above about 9.7%, no sharp cut-off; inconclusive means no clear call, values can overlap the other calls; inactive means mostly below about 3.7%
Bead autofluor: counter-screen for toxin protease inhibitors: compound fluorescence. compound autofluorescence counterscreen, microsphere flow cytometry; stronger effect = higher value. fluorescence intensity (no concentration beside the values). actives 3.1% (n = 360,000); in the data active means fluorescence intensity above about 16000; inconclusive means no clear call, values can overlap the other calls
Anthrax LF inh2: blocks Bacillus anthracis lethal factor protease. P15917. multiplex microsphere protease cleavage assay, LF. inhibition, % at 10 µM. actives 0.12% (n = 360,000); further: plate controls were buffer without enzyme for full effect and enzyme alone for no effect
Target sequence (P15917 whole entry, looked up): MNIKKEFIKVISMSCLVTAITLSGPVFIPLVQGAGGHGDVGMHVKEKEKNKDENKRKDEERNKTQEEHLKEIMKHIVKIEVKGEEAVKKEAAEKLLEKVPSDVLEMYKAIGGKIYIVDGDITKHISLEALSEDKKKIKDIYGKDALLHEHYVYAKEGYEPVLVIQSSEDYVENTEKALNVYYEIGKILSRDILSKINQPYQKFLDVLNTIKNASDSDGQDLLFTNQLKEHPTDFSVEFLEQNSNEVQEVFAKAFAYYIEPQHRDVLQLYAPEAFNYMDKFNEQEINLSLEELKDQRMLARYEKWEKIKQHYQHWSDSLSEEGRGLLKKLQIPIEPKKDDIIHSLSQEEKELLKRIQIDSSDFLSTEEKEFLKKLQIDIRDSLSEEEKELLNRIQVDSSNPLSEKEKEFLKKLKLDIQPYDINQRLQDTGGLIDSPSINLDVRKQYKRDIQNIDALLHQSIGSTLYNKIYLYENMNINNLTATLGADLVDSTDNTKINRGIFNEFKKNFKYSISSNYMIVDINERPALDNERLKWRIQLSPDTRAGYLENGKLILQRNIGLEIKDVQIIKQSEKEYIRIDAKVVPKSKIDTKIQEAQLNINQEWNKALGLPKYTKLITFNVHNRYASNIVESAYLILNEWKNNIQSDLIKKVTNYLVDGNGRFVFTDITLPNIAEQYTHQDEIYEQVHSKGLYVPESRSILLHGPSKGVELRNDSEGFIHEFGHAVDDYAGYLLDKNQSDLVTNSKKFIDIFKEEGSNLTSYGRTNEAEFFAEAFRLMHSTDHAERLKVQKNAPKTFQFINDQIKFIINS
BoNT-F LC inh: BoNT F light chain protease inhibition. Multiplex microsphere protease cleavage assay, flow cytometry. inhibition, % at 10 µM. actives 0.22% (n = 360,000); in the data active means inhibition above about 35%, passing the limit was not always enough; inconclusive means no clear call, values can overlap the other calls; further: plate controls were buffer without enzyme for full effect and enzyme alone for no effect
MazF activator: increases E. coli MazEF RNase cleavage of RNA; P0AE70; FAM/BHQ RNA-DNA oligo cleavage fluorescence, 5 h; activation, % at 20 µM; actives 0.32% (n = 350,000); AID 504720; in the data active means activation above about 50%
BoNT-A LC inh2: BoNT A light chain protease inhibition; inhibition, % at 10 µM; multiplex microsphere protease substrate cleavage, flow cytometry; actives 0.17% (n = 360,000); further: plate controls were buffer without enzyme for full effect and enzyme alone for no effect
Active calls of the source: *; i = inactive; ? = inconclusive; · = not tested or not shown. Unless noted, no stated cut-off is given here; in the data, active means inhibition above about 30%; inconclusive means no clear call, values can overlap the other calls; inactive means below that.

SMILES	Vc quorum ag	Bead autofluor	Anthrax LF inh2	BoNT-F LC inh	MazF activator	BoNT-A LC inh2
O=C(CCC(=O)N1CCN(S(=O)(=O)c2ccc3ccccc3c2)CC1)NCC(F)(F)F	-4	4245	-6	-11	-16	-3
COc1cc(C(=O)NCCOc2ccc(C)c(C)c2)cc(OC)c1OC	-1	3386	-6	-8	0	0
CCOCCCn1c(SCC(=O)Nc2cccc(OC)c2)nc2ccccc2c1=O	-1	4127	-9	-8	4	1
COC(=O)Cn1cnc2c(cnn2-c2ccc(C)cc2)c1=O	-1	3746	-7	12	3	2
CC(C(=O)Nc1ccccc1C(=O)N1CCCC1)n1nnc2ccccc21 (stereo not given)	i	21214*	0	-5	2	-3
COc1ccc(NC(=O)c2ccc(=O)[nH]c2)cc1S(=O)(=O)N1CCOCC1	i	6229	6	6	5	2
C[C@@H]1CN([C@H](C)CO)S(=O)(=O)c2ccc(C#Cc3ccccc3F)cc2O[C@H]1CN(C)C(=O)c1ccc2c(c1)OCO2	0	3307	-4	1	-6	0
COc1ccc2[nH]c(C(=O)Nc3ccc4c(c3)OCO4)cc2c1	1	5604	-8	-10	-4	0
COc1ccc(CN2CCC(n3nccc3NC(=O)C3CC3)CC2)cc1O	-8	6689	-1	-5	1	-1
Cc1cc(N2CCC(C)CC2)c(F)cc1[N+](=O)[O-]	3	24078*	1	-2	-10	-1
COc1ccc(NC(=O)C2CCCN(c3c4c(nc5ncnn35)CCC4)C2)cc1 (stereo not given)	0	23021*	-2	1	12	0
CCOC(=O)COc1c(Cl)cc(C2NC(=S)NC(c3ccccc3)=C2C(C)=O)cc1OC (stereo not given)	0	2497	0	1	-8	0
CC(C)(C(=O)c1ccccc1)/[N+]([O-])=C/c1ccc(F)cc1	12	9958	-4	4	1	-1
CN(C)c1cncc(C(=O)O)c1	0	2136	-2	-3	5	0
CCOc1ccc(NC(=O)c2ccc(F)c(S(=O)(=O)N3CCCC3)c2)cc1	i	4527	-11	-14	0	-1
COC(=O)c1nn(-c2ccc(Oc3ccccc3)cc2)c(=O)cc1O	0	3287	1	-14	-3	-2
COc1ccc2c(c1)SCC(=O)N2C	14	21232*	2	-2	3	-5
COCc1cc(CN2CCN(CCc3ccccc3)C(CCO)C2)ccc1OC (stereo not given)	0	3901	-11	?	0	-3
COc1ccc(NC(=O)C2CCCN(c3cc(C)nc4ncnn34)C2)cc1 (stereo not given)	0	3379	-3	4	7	0
CCSc1ccc(C(=O)Nc2cccc(C)n2)cc1[N+](=O)[O-]	0	2606	2	-6	-8	-1
CCOC(=O)c1ccc(NC(=O)C2CCCN(S(=O)(=O)c3ccc(F)cc3)C2)cc1 (stereo not given)	0	24696*	0	-4	-2	-1
COc1ccc(S(=O)(=O)NCc2ccccc2)cc1	2	21265*	-2	-9	9	-5
COc1ccc(C(=O)Nn2cnnc2)c(OC)c1	i	21828*	0	0	-1	1
CC(C)(C)c1ccc(S(=O)(=O)N2CC(=O)Nc3ccccc32)cc1	-2	23729*	0	-3	9	-1
CC(C)(C)C1CCN2CCCC(c3ccc([N+](=O)[O-])cc3)(C1)C21OCCO1 (stereo not given)	·	5168	-9	3	·	0
SMILES	Vc quorum ag	Bead autofluor	Anthrax LF inh2	BoNT-F LC inh	MazF activator	BoNT-A LC inh2
CCc1c(C)c2c(C)nn(-c3ccccc3)c2[nH]c1=O	i	3325	-1	17	-9	0
COc1ccc(C(=O)Nc2ccc(-c3cn4ccsc4n3)cc2)cc1S(=O)(=O)N1CCOCC1	-6	20320*	-10	4	-6	?
COc1ccc(CNc2ncc(-c3ccccc3)n2C)cc1	0	3144	2	?	11	1
Cc1cc(OCc2nn[nH]n2)c2c3c(c(=O)oc2c1)CCC3	6	19295*	-3	6	0	3
CCCN(CCC)C(=O)CC(c1ccccc1)c1ccc(C)cc1O (stereo not given)	-2	22025*	-1	2	-4	1
Cc1c(C(=O)NCc2cccs2)oc2ccccc12	i	23183*	-3	-1	-4	0
CN1CCN(CC(=O)Nc2c(C(=O)C3CC3)oc3ccccc23)CC1	-5	22556*	-1	0	0	1
Cc1ccc(C(=O)NCCNc2ccc(Cl)cc2[N+](=O)[O-])o1	i	22948*	-3	-4	1	?
COc1cccc(CNC(=O)[C@@H]2CCCN2C(=O)[C@H]2CCCCN2C(=O)c2cccs2)c1	·	5131	-9	-5	·	0
COCCN(C(=O)c1csnn1)C(C(=O)NC1CCCCC1)c1sccc1C (stereo not given)	5	23376*	2	-2	8	0
CCOC(=O)C(C)n1cnc2c(nnn2Cc2ccc(Cl)cc2)c1=O (stereo not given)	-12	7834	1	3	7	0
CCOC(=O)[C@]12CCC=C1N(CCC1=CCCCC1)C(=O)[C@H](CC(=O)N1CCOCC1)C2	·	5680	0	0	·	0
COc1ccccc1NC(=O)C1CCN(S(=O)(=O)c2ccc3c(c2)NC(=O)C(C)S3)CC1 (stereo not given)	i	6842	1	-4	-4	0
CC(C)Cn1c(-c2csc3ccccc23)n[nH]c1=S	-25	10325	2	13	0	2
CC(C)CC(=O)NCCc1ccncc1	i	22906*	1	0	0	1
CCOc1ccc2nc(SCC(=O)N3CCCc4ccccc43)sc2c1	-3	21324*	-6	2	2	?
Cc1cc(C)nc(N/C(=N\S(=O)(=O)Cc2ccccc2)Nc2cccc(Cl)c2C)n1	i	21814*	-2	-1	8	0
CC(C)(C)NC(=O)C(c1ccccc1F)N(Cc1ccco1)C(=O)c1csnn1 (stereo not given)	i	16964*	-1	1	4	-1
O=c1[nH]c(Cc2ccccc2)nc2c1oc1ccccc12	i	21955*	-1	1	-12	0
CNC(=S)N1CCC(NC(=O)C(Cc2ccccc2)NC(C)=O)CC1 (stereo not given)	i	4691	3	-8	1	-1
O=C(c1ccccc1)N1CCN(c2ccccc2)CC1	-7	2922	0	-6	4	0
C#CCN1C(=O)C(O)(CC(=O)c2cccc(OC)c2)c2ccccc21 (stereo not given)	-2	3708	0	-11	8	0
COc1ccc(CC2C(=O)OC(C)(C)OC2=O)cc1	i	4044	-4	0	4	1
COc1cc(OC)cc(C(=O)NCc2ccc3c(c2)OCO3)c1	i	3997	9	?	10	-1
Cc1ccc(S(=O)(=O)CC2CSc3nc(N)cc(=O)n32)cc1 (stereo not given)	1	21227*	-1	2	3	?
CCOC(=O)[C@]12CCCC=C1N(Cc1ccco1)C(=O)[C@H](CC(=O)NCc1ccccc1)C2	·	5215	4	-1	·	0
Cc1ccc(C2=NCC(=O)N(CC(=O)N3CCCCC3)c3sc(C)c(C)c32)cc1	i	23432*	0	-4	7	?
Cc1c(C(N)=O)c(-c2ccccc2)nn1-c1ccccc1	0	1965	0	-10	7	-1
